Among the data in PubChem BioAssay (NCI) are growth values, retold here.

Test in all cases: NCI-60 one-dose screen, 48 h (100 = growth as untreated, 0 = no growth, -100 = all killed)
What all share (settings): 10 µM unless noted

Experiment [1] deals with SR leukemia.
The subject of experiment [2] is RPMI-8226 leukemia.
Experiment [3] deals with OVCAR-8 ovarian.
Experiment [4] relates to OVCAR-5 ovarian.
Experiment [5] has as its system OVCAR-4 ovarian.
For experiment [6], the system named is SK-OV-3 ovarian.
In experiment [7] the test system is IGROV1 ovarian.
Experiment [8] concerns OVCAR-3 ovarian.
Experiment [9] relates to HS 578T breast.
For experiment [10], the system named is NCI/ADR-RES ovarian.

The panel holds about 83,000 compounds, 20% with a hit somewhere; the sample as a whole holds those more often.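 In brief: 96-well plates, 48 h treatment, single concentration, percent growth endpoint.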 Unmarked numbers belong to inactive results. Active and inactive are the calls of the source. The calls were made as follows: active = growth percent below 10; inactive = the rest.

In the case of `COc1ccc(NC(=O)c2ccc(-c3ccccc3)cc2)c(C(N)=O)c1`, the growth was 72.2% in [1]; 96.3% in [2]; 108% in experiment [3]; 112% in experiment [4]; 115% in experiment [5]; 98.5% in [6]. In addition, the growth in [7] was 102%; in experiment [8] it was 96.6%; in [9], 104%; in experiment [10] it was 98.2%.

For the compound `Cc1ccc(-c2c3c(N)c4c(nc3nc3c2c(C)nn3-c2ccccc2)CCC4)cc1`, the growth in experiment [1] is 6.66% (active); in [2], 85.6%; in experiment [3], 88%; in experiment [4], 94.7%; in [5], 124%; in [6], 96.4%. Further, the growth in experiment [7] was 96.3%; in experiment [8] it was 102%; in [9], 87.9%; in [10], 85.7%.

As to `C/C(=C\CCc1ccsc1)CC/C=C(\C)CCCN1CCSCC1`, the growth in experiment [1] is 53.6%; in experiment [2], 58%; in experiment [3], 99.9%; in experiment [4], 94.8%; in [5] it was 84.3%; in experiment [6] it was 93.1%. In addition, the growth in experiment [7] is 94.1%; in experiment [8], 82.3%; in experiment [9] it was 93.2%; in experiment [10], 84.9%.

For the compound `COC(=O)C1=CCC(n2cnc3c(N)ncnc32)O1` (stereo not given), the growth in [1] was 102%; in experiment [2] it was 118%; in [3] it was 96.3%; in [4], 109%; in [5] it was 106%; in experiment [6] it was 108%. Moreover, the growth was 109% in experiment [7], 106% in [8], 110% in experiment [9] and 95.4% in experiment [10].

Regarding `NS(=O)(=O)c1cc2c(cc1Cl)NC=NS2(=O)=O`, the growth in [1] was 96.1%; in [2], 104%; in [3], 102%; in experiment [4], 100%; in experiment [5] it was 107%; in [6], 110%. Moreover, the growth in experiment [7] was 109%; in experiment [8], 117%; in [9] it was 118%; in experiment [10], 108%.

Take `NC(=N\N=C/Cc1ccccc1)/C(N)=N\N=C\Cc1ccccc1`: the growth was 81.5% in experiment [1]; 101% in [2]; 107% in [3]; 98.8% in experiment [4]; 100% in experiment [5]; 113% in experiment [6]. Further, the growth in experiment [7] is 119%; in experiment [8] it was 110%; in experiment [9] it was 105%; in experiment [10], 103%.

Consider `CCOC(=O)C(Br)=P(c1ccccc1)(c1ccccc1)c1ccccc1`, for which the growth in experiment [1] was 90.2%; in [2], 83.1%; in experiment [3], 90.4%; in [4], 106%; in experiment [5], 106%; in experiment [6] it was 102%. For the same compound, the growth is -30.7% (active) in experiment [7], 98% in [8], 119% in experiment [9] and 103% in experiment [10].

For the compound `OCc1n(Cc2ccc3ccccc3c2)cc[n+]1Cc1ccc2ccccc2c1`, the growth is 15.9% in [1]; 13.5% in experiment [2]; 60.7% in experiment [3]; 62.3% in [4]; 23.9% in experiment [5]; 75.9% in experiment [6]. The growth in experiment [7] was 21.9%; in experiment [8] it was 39.9%; in experiment [9] it was 66.1%; in [10], 103%.

As to `COc1ccc2c(c1)[n+](=O)c(C(=O)/C=C/c1cc(OC)c(OC)c(OC)c1)c(C)n2[O-]`, the growth in experiment [1] is 29.5%; in experiment [2], 32.3%; in experiment [3], 57.4%; in [4], 102%; in [5], 72.3%; in experiment [6], 82.3%. The growth in [7] was -27.6% (active); in experiment [8], 102%; in experiment [9], 63.4%; in experiment [10], 73%.

As for `CCSc1nc(-c2cccs2)n2nc(-c3ccco3)cc2n1`, the growth in experiment [1] is 92.7%; in experiment [2] it was 53.9%; in [3], 99.8%; in [4], 97.3%; in experiment [5], 68.9%; in [6], 106%. Further, the growth in experiment [7] was 87.5%; in experiment [8] it was 112%; in [9], 108%; in experiment [10], 103%.

Regarding `CC(C)CC1NC(=O)C(CCCN)NC(=O)C(C(C)C)NC(=O)C2CCCN2C(=O)C(Cc2ccccc2)NC(=O)C(CC(C)C)NC(=O)C(CCCN)NC(=O)C(C(C)C)NC(=O)C2CCCN2C(=O)C(Cc2ccccc2)NC1=O` (stereo not given), the growth is -38.7% (active) in experiment [1]; -54.9% (active) in [2]; -42.1% (active) in experiment [3]; -44.7% (active) in experiment [4]; 9.59% (active) in experiment [5]; -77.2% (active) in experiment [6]. Also, the growth in [7] is -34.9% (active); in experiment [8], -73.1% (active); in experiment [9] it was -52.5% (active); in [10], 0.435% (active).

Turning to `C[C@@H]1CN(c2nc3c(cc2F)c(=O)c(C(=O)O)cn3C(C)(C)C)C[C@H](C)N1`, the growth in [1] was 115%; in experiment [2], 114%; in [3], 94.8%; in experiment [4], 109%; in experiment [5], 104%; in [6], 105%. Besides, the growth in experiment [7] is 121%; in experiment [8] it was 104%; in experiment [9], 67.2%; in experiment [10], 80.6%.

Consider `CC(NC(=O)Oc1cccc2ccccc12)c1ccccc1` (stereo not given), for which the growth in [1] was 90.8%; in experiment [2] it was 109%; in [3], 96.9%; in experiment [4], 123%; in [5], 97.4%; in experiment [6], 111%. For the same compound, the growth is 116% in [7], 103% in experiment [8], 107% in [9] and 97.6% in [10].
